From PubChem
This is a sample that favours compounds with a hit; in the whole collection about 1.5% have one here.
AID504770: growth inhibition of E. coli YBA685, primary screen, V. cholerae RctB inhibitors | E. coli YBA685 rctB-dependent plasmid, OD600 growth, 3 h; hits give low values | z-score (test concentration not listed) | 0.27% of 130,000 active | AID 504770, 2011; in the data active = z-score below about -2, passing the limit was not always enough
Mtb MenB inh: M. tuberculosis MenB inhibitors, primary screen, biochemical, absorbance; 1,4-dihydroxy-2-naphthoyl-CoA synthase (Mycobacterium tuberculosis (strain ATCC 25618 / …; MenB enzyme assay, absorbance read-out; 0.43% of 100,000 active; inhibition, % (concentration not given with the values); AID 540299, 2011; in the data active = inhibition above about 21%, passing the limit was not always enough
Polio RdRp inh: poliovirus RdRp elongation inhibitors, primary screen, biochemical, fluorescence polarization, total intensity; poliovirus polymerase elongation; hits give low values; % elongation, % (compound at 16.7 µg/mL); 0.66% of 150,000 active; AID 588519, 2011; in the data active = % elongation below about 90%
Target sequence (P03300 1749-2209 limits assumed): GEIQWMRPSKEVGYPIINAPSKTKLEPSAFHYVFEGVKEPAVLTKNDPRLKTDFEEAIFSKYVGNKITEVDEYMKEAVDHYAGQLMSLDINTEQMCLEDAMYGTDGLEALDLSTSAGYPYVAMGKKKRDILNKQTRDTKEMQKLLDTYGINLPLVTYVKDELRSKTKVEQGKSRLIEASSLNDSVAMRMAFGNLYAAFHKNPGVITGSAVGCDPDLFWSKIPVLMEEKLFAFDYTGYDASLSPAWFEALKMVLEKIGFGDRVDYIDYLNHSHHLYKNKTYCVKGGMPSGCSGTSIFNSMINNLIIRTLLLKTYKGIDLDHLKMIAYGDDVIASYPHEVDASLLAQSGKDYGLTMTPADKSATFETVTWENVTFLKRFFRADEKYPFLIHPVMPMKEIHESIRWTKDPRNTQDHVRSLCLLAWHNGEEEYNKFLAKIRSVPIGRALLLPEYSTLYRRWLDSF
MbtI inh: MbtI salicylate synthase inhibitors, primary screen, biochemical, fluorescence intensity; P9WFX0; inhibition, % (concentration not given with the values); 0.89% of 100,000 active; purified MbtI enzyme, fluorescence intensity read-out; in the data active = inhibition mostly above about 56%, no sharp cut-off; inactive = mostly below about 77%
* marks the source's active call; other numbers are inactive results; . = no result shown; ! = repeats disagree.

SMILES	AID504770	Mtb MenB inh	Polio RdRp inh	MbtI inh
C=CCn1c(C2COc3ccccc3O2)n[nH]c1=S (stereo not given)	0.65	-22	100	98*
CCCOc1ccc(C(=O)CCN(C)C)cc1	-0.85	-57	97	59*
COc1ccccc1CNC(=O)c1ccccc1SC	2.3	-34	103	59*
CC1=CC(=O)C(N(C)C2CCS(=O)(=O)C2)=CC1=O (stereo not given)	1.8	3	96	100*
S=c1[nH]c2ccccc2n1Cc1ccccc1	0.15	-19	96	84*
Cc1ccccc1N1C(=O)NC(=O)/C(=C\C=C\c2ccco2)C1=O	-0.75	-129	104	66*
CC(=C1C(=O)c2ccccc2C1=O)N1CCc2ccccc2C1	-1.1	-65	89*	13
Oc1ccccc1OCCCCCOc1ccccc1O	0.7	0	101	-5
NC(=O)c1cc(Cl)c(C(N)=O)cc1Cl	0.5	.	.	.
COc1ccc(Cl)cc1NC(=O)c1cc2c(Cl)nc3ccc(C)cc3c2s1	-1.1	-11	101	0
O=C1NC(=O)C(c2ccccc2)N1 (stereo not given)	-1.1	-2	106	-3
Cc1cccc(C(N)=S)c1	-0.2	-17	98	62*
CCN(CC)c1cc(-c2cccs2)nc(SCC(=O)c2cccs2)c1C#N	1.9	-5	77*	.
CCNc1nc(-c2ccccc2)cs1	-0.05	.	.	.
N#Cc1cc(-c2ccccc2C(F)(F)F)no1	-2.6*	-60	100	-6
CCC(C)N1C(=O)/C(=C\c2cnn(-c3ccccc3)c2)C(=O)NC1=S (stereo not given)	-1.1	-30	99	80*
NCCSc1n[nH]c(=O)[nH]c1=O	-0.1	-16	100	8
CCc1cccc(NC(=O)Nc2cn(C)c(=O)c3ccccc23)c1	.	.	79*	.
CCOc1cccc(/C=N/n2c(-c3ccc(Cl)cc3)n[nH]c2=S)c1O	2.2	-109	85*	79*
S=c1[nH]c2ccc(Cl)cc2o1	-2*	-53	100	64*
CCn1cc2c(n1)-c1c(oc(C(=O)Nc3ccc(Cl)cc3)c1C)CC2	0.05	10	88*	10
Cc1ccc(C)c(SCC(=O)NC(C)C(c2ccccc2)N2CCOCC2)c1 (stereo not given)	1	.	88*	2
O=C(c1ccccc1)C1CCN(C(=O)Nc2ccc(Cl)cc2)CC1	-0.3	-7	101	-3
CC1CCCC(C)N1C(=O)CSc1nc2ccccc2o1 (stereo not given)	-0.2	.	102	-2
Cc1cc(C)c(C#N)c(Cl)n1	0.15	-32	101	-2
SMILES	AID504770	Mtb MenB inh	Polio RdRp inh	MbtI inh
S=c1[nH]nc(Cc2ccccc2)n1Cc1ccccc1	0	-6	103	62*!
NNc1ccc(Br)cc1	-6.3*	22	106	.
C=C(C)CN(CC)c1nc(N)c2c(N)nc3c(c2c1C#N)CC(=O)N3C12CC3CC(CC(C3)C1)C2	1	-2	102	-18
Cc1cc2ccccc2n1CCNC(=O)c1ccc(Br)o1	-0.7	.	.	.
CCNc1nc(-c2ccc(C)cc2)cs1	-0.15	12	99	77
Cc1cccc(CCNS(=O)(=O)c2ccc3c(c2)CCN3C(=O)C2CCC2)c1	0.75	-34	104	-8
N#Cc1c(-c2ccccc2)no[n+]1[O-]	.	11	93*	0
Cc1oc2c(c1C(=O)NCc1ccccc1)C(=O)c1ccccc1C2=O	-1.1	-2	101	13
CCN(C(=O)Nc1cccc(Cl)c1)c1ccccc1	-0.3	-13	100	-7
O=C(CSc1cccc[n+]1[O-])N1CCCCC1	-1.6	.	102	0
COc1cccc(NC(=O)c2ccc(OC(=S)N3CCC(C)CC3)cc2)c1	-2.8*	1	106	.
Cc1cc(C)c(S(=O)(=O)NCCc2csc3nc(-c4ccc(Cl)cc4)nn23)c(C)c1	.	.	106	.
Nc1ccc2c(c1)C(=O)N(CC1CCCO1)C2=O (stereo not given)	-0.7	-54	98	-37
CC(CNS(=O)(=O)c1ccccc1)(c1ccccc1)N1CCCCC1 (stereo not given)	-4.1*	.	100	-9
CC1=CC(=O)C(CCCCCC2=CC(=O)C(C)=CC2=O)=CC1=O	1.3	7	103	95*
O=C(NCCn1ccc2ccccc21)c1ccc(S(=O)(=O)N2CCCCC2)cc1	0.1	1	103	2
COC(=O)c1c(-c2cccs2)csc1NC(=O)c1ccc(C(C)(C)C)cc1	.	.	77*	.
O=C(CCc1nc2sc3c(c2c(=O)[nH]1)CCCC3)N1CCCCC1	0.65	.	.	.
Cc1ccc(OC(=O)CN2C(=O)c3ccccc3C2=O)cc1C	-0.4	-25	100	-9
CNC(=O)c1sc(CN2C(=O)c3ccccc3S2(=O)=O)nc1C	-0.3	6	65*	92*
N#C/C(=C(/O)CSc1nc2ccccc2o1)c1nc2ccccc2[nH]1	0.2	-2	111	-3
CCOC(=O)c1c(NC(=O)c2cc(-c3cccc(Cl)c3)on2)sc(C)c1C	.	.	96	.
O=C(Cn1c(=S)[nH]c2ccccc21)c1ccc(-c2ccccc2)cc1	1.9	-13	103	.
COC(=O)c1c(-c2cccs2)csc1NC(=O)c1ccc(C(C)C)cc1	.	.	67*	.
S=c1nc(-c2cccs2)[nH][nH]1	-0.25	-58	69*	123
SMILES	AID504770	Mtb MenB inh	Polio RdRp inh	MbtI inh
COc1ccc(S(=O)(=O)N2C3CCC2CC(NC(=O)NC2CCCCC2)C3)cc1 (stereo not given)	-0.5	-25	102	1
COc1cccc(C(=O)O)c1OCC(=O)O	-0.6	.	.	.
CC(NS(=O)(=O)c1cccc(Cl)c1)C(=O)N(C)C1CCN(C)CC1 (stereo not given)	-5.3*	-36	106	-11
Cc1c(N=c2c(=O)c3ccccc3c2=O)c(=O)n(-c2ccccc2)n1C	1.8	-44	63*	9
COc1ccc(-c2nc(N)s[n+]2-c2ccccc2)cc1	1.5	.	102	98*
Cc1ccc(NC(=O)CSc2nc3ccccc3c(=O)n2CCC(=O)NC2CCCCC2)cc1C	.	.	113	.
C=CCOc1ccc(/C=C2/C(=O)C3CCN2CC3)cc1	2.4	.	.	.
CCn1c(CSc2ncccn2)nc2cc(C(=O)O)ccc21	-0.2	-23	86	8
COC(=O)C1C(O)=C(C=Nc2ccccc2)C(=O)CC1(C)C (stereo not given)	0.6	34*	101	31
CCn1c(NCc2ccccc2)nc2ccccc21	0.4	38*	100	2
CN1C(=O)Cc2cc(S(=O)(=O)CCC(=O)Nc3cccc(C(F)(F)F)c3)ccc21	.	.	108	.
Cn1c(=O)c2cc(C(=O)N3CCCCC3)sc2c2ccccc21	-0.6	-16	100	-5
COc1cccc2c(C)cc(=O)[nH]c12	1.8	.	104	-4
Fc1ccccc1OCCCCSc1ncccn1	2.2	-3	101	6
S=c1[nH]nc(COc2ccccc2Cl)n1C1CC1	0.65	-19	.	84*
O/N=C/c1nc2cc(Cl)ccc2o1	0.4	7	76*	103
O=C1CN(/N=C/c2ccc([N+](=O)[O-])o2)C(=O)N1	-2.3*	-6	99	12
C=CCn1c(=NC(=O)c2ccc(F)cc2)sc2cc(C(=O)OC)ccc21	0.05	.	.	.
COc1ccc(CCNC(=O)c2ccc3c(c2)N(Cc2cccc(C)c2)C(=O)c2ccccc2S3(=O)=O)cc1OC	.	.	82*	.
